Experimental data published in PubChem BioAssay AID1878 (Sanford-Burnham Center for Chemical Genomics, 2009).
Among all 1,000 compounds or so, about 200 (20%) were called active. No stated cut-off is given here; in the data, active means inhibition above about 55%; inactive means the rest. These entries were drawn from the full list. Entries with a potency or affinity are not part of this list.

Target: Dual specificity protein phosphatase 3 (Homo sapiens) (UniProt P51452)
Experiment: VHR1 phosphatase inhibitors, biochemical (AID 1878)
Conditions: recombinant VHR phosphatase, fluorogenic substrate; at 13.3 µM; stronger effect = higher value

Chain of Dual specificity protein phosphatase 3 (Homo sapiens) (P51452 whole entry, looked up): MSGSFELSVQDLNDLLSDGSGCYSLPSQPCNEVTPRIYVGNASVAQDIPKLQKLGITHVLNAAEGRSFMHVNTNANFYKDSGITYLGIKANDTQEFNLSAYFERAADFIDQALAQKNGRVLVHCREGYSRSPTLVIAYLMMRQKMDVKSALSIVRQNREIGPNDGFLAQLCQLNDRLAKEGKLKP

| SMILES | inhibition |
| --- | --- |
| CCCC(CCC)C(=O)NC1CCN(Cc2ccccc2)CC1 | -4.1% (inactive) |
| N#C/C(=C\c1ccc(-c2ccc(C(=O)O)cc2)o1)C(=O)Nc1ccc(F)cc1 | 82.2% (active) |
| CC(Oc1ccc2ccc(=O)oc2c1)C(=O)NC1CC(C)(C)NC(C)(C)C1 (stereo unspecified) | -2.5% (inactive) |
| CN(C)c1ccc(NC(=O)CSc2nnc(C3CCCCC3)n2N)cc1 | -7.6% (inactive) |
| COc1ccc(Cc2nnc(NC(=O)c3ccco3)s2)cc1 | -10% (inactive) |
| CCN1CCN(C(=O)c2cc3ccc(OC)cc3[nH]2)CC1 | 10.9% (inactive) |
| COc1ccc(NC(=O)c2cc3ccc4c5ccccc5[nH]c4c3cc2O)cc1 | 19.8% (inactive) |
| CCOc1ccc(CNS(=O)(=O)c2cc(CN3C(=O)c4cccnc4C3=O)ccc2OC)cc1 | -2.7% (inactive) |
| C=CCNC(=O)N1c2ccccc2Sc2ccccc21 | 26.2% (inactive) |
| O=C(c1cc(C2CC2)on1)N1CCCC(N2CCN(c3ccc(F)cc3)CC2)C1 (stereo unspecified) | 0.4% (inactive) |
| CSc1ncc(C(=O)Nc2ccccc2C)c(C)n1 | 6.2% (inactive) |
| CCN(Cc1ccc(NC(C)=O)cc1)CC1CCCN(CCc2cccc(F)c2)C1 (stereo unspecified) | 6.3% (inactive) |
| Cc1ccc(NC(=O)CCC(=O)c2ccc(Br)cc2)cc1 | 8.7% (inactive) |
| Cc1ccc(Cn2c(N3CCNCC3)nc3c2c(=O)[nH]c(=O)n3C)cc1 | 3.7% (inactive) |
| Cc1cc(C(=O)O)ccc1-c1ccc(/C=C2\SC(=O)N(CC(=O)Nc3ccc4c(c3)OCO4)C2=O)o1 | 96.8% (active) |
| COc1ccc(C(=O)NCc2nnc(SCC(=O)Nc3cc(OC)ccc3OC)o2)cc1 | -6.8% (inactive) |
| CCN(CC)c1ccc(NS(=O)(=O)c2ccc(-c3ccc(=O)[nH]n3)o2)c(C)c1 | -2.9% (inactive) |
| N#C/C(=C\c1ccc(OCc2ccc(Br)cc2)cc1)C(=O)Nc1cccc(C(=O)O)c1 | 87.5% (active) |
| Cc1ccc(S(=O)(=O)N(C)C)cc1NC(=O)CN1CCCC1 | -0.5% (inactive) |
| O=C(CNC(=O)c1ccco1)Nc1ccc(Br)cc1 | 7% (inactive) |
| COC(=O)c1ccnc(/C=N/O)c1 | 9.3% (inactive) |
| O=C(N/N=C/c1ccncc1)c1cccc(S(=O)(=O)Nc2ccc(Cl)cc2)c1 | 98.9% (active) |
| O=C(CSc1nc(-c2ccccc2)nc2c1Cc1ccccc1O2)Nc1ccc(C(=O)O)cc1 | 98.8% (active) |
| Cc1ccc(CN2C(=O)CC(Nc3ccc(N4CCOCC4)cc3)C2=O)cc1 (stereo unspecified) | 1.9% (inactive) |
| NC(=S)N=Nc1ccc(NN=C(N)N)cc1 | 40.2% (inactive) |
| COc1ccc(Nc2nccc(-c3ccc(C#N)cc3)n2)cc1 | -0.6% (inactive) |
